# In PubChem BioAssay AID1347416 (National Center for Advancing Translational Sciences (NCATS), 2020):
# Out of some 4,100 compounds screened, about 1,600 (39%) were called active. Roughly 25% stayed inconclusive and do not appear here. Calls come from the whole dose curve; as a rule, active = well fitted inhibition curve with a large enough effect; inconclusive = small, poorly fitted or top-dose-only effect; inactive = no such curve, though single readings can be large or run the other way. The list shows a part of the results.
# Experiment: qHTS Validation assay for Inhibitors of Plasmodium falciparum Dd2 growth in vitro; note: nearly all actives have a fitted effect of over 70% in size
# Details: P. falciparum Dd2 in RBCs, SYBR Green growth, 72 h; series mostly up to 28.7 µM
# How it was run: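 P. falciparum Dd2-infected red blood cells (2.5% hematocrit, 0.3% parasitemia) grown 72 h at 37 °C under 5% O2 with compounds in a titration, 29 uM to 0.5 nM final. Growth read as SYBR Green-1 fluorescence after ~16 h lysis; artesunate 300 nM as positive control.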
# Potency is the fitted concentration of half-maximal effect.
row,Compound,Potency
1,CNC(=O)[C@@H]1C[C@H](Oc2ccccc2)CN1C(=O)c1cc2ccccc2[nH]1,inactive
2,c1ccc(COc2cncc(-c3cccnc3)c2)cc1,inactive
3,CCOC(=O)Cn1c2c(c(=N)c3c1CCC3)CCCC2,inactive
4,Cc1noc(C)c1-c1cc2c(cc(-c3ccccc3)n2C)c(-c2cccnc2)n1,10.9 µM (active)
5,CCOc1ccccc1CN1CCCN(Cc2ccncc2)C(c2ccccc2)CC(=O)NCC1 (stereo not drawn),6.68 µM (active)
6,CCC(C)(C)n1nnnc1C(c1cccnc1)N1CCN(c2cccc(C(F)(F)F)c2)CC1 (stereo not drawn),6.68 µM (active)
7,CN(C)Cc1c(O)ccc2oc(Cc3ccccc3)cc12,0.422 µM (active)
8,CCN1CCN(c2nc(SC)nc3sc4c(c23)CC(C)(C)OC4)CC1,inactive
9,CN(C)c1ccc(-c2ccnc(N[C@H]3CO[C@H]4[C@@H]3OC[C@@H]4NC(=O)NCc3ccccc3)n2)cc1,inactive
10,O=C(NCCCNc1ccnc2cc(Cl)ccc12)c1ccccc1F,0.842 µM (active)
11,CC(=O)Nc1ccc(CN2CC(N(C)c3ccccc3C)C2)cc1,12.2 µM (active)
12,Cc1cccc(C)c1-c1nc(C(=O)NCc2ccc(F)cc2)n2ccccc12,inactive
13,O=C(Nc1ccccc1)N1CCC(N2CC(OCC3CC3)C23CCOCC3)CC1 (stereo not drawn),inactive
14,CCC(=O)C1=C(c2ccc(OC)c(OC)c2)N(C(=O)CC)n2c(CC)nnc2S1,4.73 µM (active)
15,Cn1c(=O)c2ccnn2c2ccc(C(=O)NCCN3CCC(N4CCCCC4)CC3)cc21,inactive
16,O=C(NCc1ccc(F)cc1)C1(CCO)CC12CCOCC2 (stereo not drawn),inactive
17,CCc1noc(-c2cccn3c(CNC(=O)c4cccc(N(C)C)c4)nnc23)n1,inactive
18,CC(C)(C)C1CCc2[nH]c3ccccc3c(=O)c2C1 (stereo not drawn),1.88 µM (active)
19,CCN1CCCC1CNc1ncnc2c1[nH]c1ccc(Cl)cc12 (stereo not drawn),2.99 µM (active)
20,CCc1cc(=O)oc2cc(C)cc(OCC(=O)C(C)(C)C)c12,11.9 µM (active)
21,O=C(Nc1cccc(-c2nc3ccccc3[nH]2)c1)c1ccc(C(=O)Nc2cccc(-c3nc4ccccc4[nH]3)c2)cc1,2.66 µM (active)

row,Compound,Potency
1,Cc1ccc(CN2CCNC(=O)C2CC(=O)N(CC(C)C)CC(C)C)cc1 (stereo not drawn),inactive
2,CCCc1noc(-c2cccn3c(CNC(=O)c4ccc(Cl)cc4)nnc23)n1,inactive
3,NC(=O)C1CCN(CC(=O)Nc2cccc(C(=O)Nc3cccc(C(F)(F)F)c3)c2)CC1,6.68 µM (active)
4,Cc1ccc(C)c(N2CCN(CCCNC(=O)c3cnn(-c4cccc(Cl)c4)c3C3CCN(C(=O)OC(C)(C)C)CC3)CC2)c1,8.41 µM (active)
5,O=C(COc1ccccc1)NC1CC(=O)N(c2ccc3c(c2)OCCO3)C1 (stereo not drawn),inactive
6,CCOC(=O)c1cnc(-n2nc(C)cc2C)nc1NNc1nc(-c2ccccc2)cc(-c2ccccc2)n1,2.11 µM (active)
7,COc1cccc([S+](=O)([O-])N2CCC3(COc4ccccc4C(=O)N3)C2)c1 (stereo not drawn),inactive
8,Cc1ccc(-c2noc(-c3ccc(N4CCCC4)c([N+](=O)[O-])c3)n2)cc1,inactive
9,COC(=O)c1cc(O)cc(OC)c1Oc1cc(C)cc(O)c1C(=O)O,4.22 µM (active)
10,CCC(=O)N1CCCCCCNC(=O)[C@@H]2C[C@@H](C(=O)N3CCN(c4ccccn4)CC3)C[C@@H]21,inactive
11,CC(C)c1noc(-c2cccn3c(CNC(=O)c4cccc(Cl)c4)nnc23)n1,inactive
12,Cc1cc(C)n(-c2nc3cc(Cl)ccc3nc2N2CCN(c3ccccc3F)CC2)n1,inactive
13,CC(C)CN1C(=O)c2cccn2CC1C(=O)O (stereo not drawn),inactive
14,O=C(c1nnc(CN2CCC(F)(F)CC2)n1-c1cccnc1)N1CCC[C@@H]1C(c1ccccc1)c1ccccc1,15 µM (active)
15,C#CCNC(=O)C[C@@H]1c2nc(NC(=O)OCC=C)sc2C[C@@H]2[C@](C)(CO)[C@H](O)CC[C@]21C,15 µM (active)
16,COc1cc2c(Nc3ccc(Br)cc3F)ncnc2cc1OCC1CCN(C)CC1,5.96 µM (active)
17,CCC(=O)C1=C(c2cccc([N+](=O)[O-])c2)N(C(=O)CC)n2c(nnc2C2CCCCC2)S1,1.88 µM (active)
18,COc1cc(NC2CCCCC2O)c2nc(-c3ccc(Cl)cc3)ccc2c1 (stereo not drawn),5.31 µM (active)
19,CCCNc1ccc(-c2nc(-c3ccncc3)no2)cc1[N+](=O)[O-],inactive
20,Cc1nc2cc(F)ccc2n1C1CCN(C(=O)c2c(F)cccc2F)CC1,5.96 µM (active)
21,COc1ccc(NC2=C(c3ccc(C(F)(F)F)cc3)C(=O)c3ccccc32)cc1,2.11 µM (active)

row,Compound,Potency
1,COc1ccccc1Nc1c2c(nc3ccc(NC(=O)/C=C/c4cccc(OC)c4OC)cc13)CCCC2,5.96 µM (active)
2,COc1nc(N=C(N)N)nc2c(C)cccc12,inactive
3,COc1cc(Cl)ccc1C(=O)N1CC[C@@](C)(O)[C@@H](O)C1,inactive
4,COc1ccc(NC(=O)c2c(C)oc3ccc(O)c(CN4CCCC(C)C4)c23)cc1Cl (stereo not drawn),0.944 µM (active)
5,CC1=C[C@@H](CNC2CC2)[C@H](C(C)C)C[C@H]1Cc1nnc(-c2ccc(C)cc2)o1,17.2 µM (active)
6,Cc1noc(-c2cn(C3CCN(C(=O)Cc4ccc(OC(F)(F)F)cc4)CC3)nn2)n1,inactive
7,COc1cccc(S(=O)(=O)N2CCC3(CC2)C(OC)C(=O)N3c2cccc(F)c2)c1 (stereo not drawn),inactive
8,Cc1cc(C[C@@H]2COC[C@@H]2NC(=O)CCc2ccc(=O)[nH]n2)on1,inactive
9,COc1cc2nc(N3CCN(c4cc(C)ccc4C)CC3)nc(N)c2cc1OC,6.68 µM (active)
10,O=C(NC(c1ccccc1)c1cc(Cl)c2cccnc2c1O)c1cccnc1 (stereo not drawn),7.5 µM (active)
11,CC(=O)NCCc1ncc(C)n1C1CCCCCC1,inactive
12,COc1ccc(N=C2NC(=O)/C(=C\c3ccco3)S2)cc1,inactive
13,O=C(Nc1ccccc1F)N1CCCCCC1c1nc(-c2cccnc2)no1 (stereo not drawn),inactive
14,CCC(=O)N1CCN(C2CCN(Cc3ccccn3)C2=O)CC1 (stereo not drawn),inactive
15,Cc1cc([N+](=O)[O-])ccc1NC(=O)COc1nsnc1N1CCOCC1,6.68 µM (active)
16,CCCCNC(=O)c1cccc2c1CCN2S(=O)(=O)c1cccc(C)c1,inactive
17,Cc1ccc(C)c(NC(=O)CN(C)C(=O)c2ccc(-c3cccc(C(F)(F)F)c3)o2)c1,2.11 µM (active)
18,CC1CCc2cc(F)ccc2N1C(=O)CSc1nnc2c(n1)[nH]c1ccc(F)cc12 (stereo not drawn),8.41 µM (active)
19,CN1C2CCC1/C(=C\c1ccccc1)C(=O)/C2=C\c1ccccc1,2.11 µM (active)
20,COc1ccc(C(=O)N[C@@H]2CN(Cc3cccc(OC)c3)CCC[C@H]2O)cc1,10.9 µM (active)
21,CCCn1c(SCC(=O)Nc2cc(Cl)ccc2Cl)n[nH]c1=O,5.31 µM (active)
